Compound activity as filed in PubChem.
This is a sample that favours compounds with a hit; in the whole collection about 3.7% have one here.
Kir21 block: inhibitors of mouse Kir2.1 inward-rectifier potassium channel; Inward rectifier potassium channel 2 (Mus musculus), P35561; AID 1672, 2009; B-score at 10 µM; HEK293-Kir2.1, FluxOR thallium flux fluorescence; active compounds read low; 0.85% of 310,000 active;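 active = fluorescence ratio B-score at or below minus 3 SD of library scores, with starting-brightness B-score within 2 SD, cut at about -4.2 in these data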;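 note: channel flux triggered by added potassium and thallium sulfate stimulus; B-score of peak minus minimum fluorescence over baseline after thallium stimulus; more negative B-score means stronger Kir2.1 block with less thallium influx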
TMEM16A act: TMEM16A chloride channel activators or potentiators, primary screen, cell-based, HTS; B-score at 10 µM; AID 623877, 2012; 0.3% of 340,000 active; Anoctamin-1 (Mus musculus), Q8BHY3; HEK293 TMEM16A/YFP-H148Q/I152L, iodide quench fluorescence; active compounds read low;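 active = fluorescence-ratio B-score plate-corrected deviation score at least 3 library SD below zero, with starting fluorescence score within 5 deviations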;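 note: channel opened by trigger with iodide after compound preincubation; score built on the fluorescence ratio of max minus min over baseline; more negative score means more quench and so TMEM16A activation or potentiation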
CHT PAM: CHT positive allosteric modulators, primary screen, cell-based, membrane potential dye, choline EC20; B-score at 10 µM; High affinity choline transporter 1 (Homo sapiens), Q9GZV3; AID 488977, 2010; CHT-expressing cells; active compounds read high; LV-AA mutant CHT in HEK293 cells; 0.49% of 310,000 active;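 active = initial fluorescence not abnormally high and integrated response B-score, plate-corrected, over 3 SD above library mean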
CHT inh: inhibitors of human choline transporter CHT; CHT-expressing cells, membrane potential dye, choline response; active compounds read low; B-score at 10 µM; 0.86% of 310,000 active;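 active = B-score over 3 SD under the library average, and starting fluorescence ratio not unusually high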;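 note: choline stimulus applied at its EC90 after an EC20 pre-addition; B-score computed on integrated fluorescence ratio after choline addition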
GPR7 antagonist: GPR7 receptor antagonists, primary screen, cell-based, fluorescence, single concentration | Neuropeptides B/W receptor type 1 (Homo sapiens), P48145 | GPR7-expressing cells, fluorescence antagonist assay | inhibition, % at 4.4 µM | 1.1% of 290,000 active; in the data active = inhibition above about 16%, passing the limit was not always enough;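 note: cells stimulated with the agonist NPW; 0% = agonist with vehicle and 100% = vehicle without agonist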
Target sequence (P48145 whole entry, looked up): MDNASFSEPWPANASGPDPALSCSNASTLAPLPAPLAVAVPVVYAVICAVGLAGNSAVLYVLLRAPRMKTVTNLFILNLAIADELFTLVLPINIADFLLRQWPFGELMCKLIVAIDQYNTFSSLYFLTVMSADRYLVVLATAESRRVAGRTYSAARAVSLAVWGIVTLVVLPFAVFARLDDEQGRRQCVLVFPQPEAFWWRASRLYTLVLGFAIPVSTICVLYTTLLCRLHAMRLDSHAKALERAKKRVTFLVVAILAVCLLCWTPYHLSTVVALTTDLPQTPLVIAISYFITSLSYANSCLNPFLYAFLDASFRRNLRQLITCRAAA
ANO1 block: TMEM16A chloride channel inhibitors, primary screen, cell-based, HTS; Anoctamin-1 (Mus musculus), Q8BHY3; HEK293 TMEM16A/YFP iodide influx fluorescence, ionomycin; normalized B-score (activity score, 25-100; higher = stronger inhibition) at 10 µM; 1.2% of 310,000 active;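 active = ratio plate-corrected score three or more library SD toward inhibition, starting fluorescence score within five deviations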;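 note: score derived from kinetic fluorescence span divided by baseline fluorescence per well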
CHT block conf: CHT inhibitors, confirmation, cell-based, membrane potential dye, duplicate. CHT-expressing cells, choline membrane potential dye; LV-to-AA substituted CHT, HEK293 cells. shares compounds with CHT inh. 70% of 2,400 active. CHT activity remaining % of control (active compounds read low), % at 10 µM;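 active = choline transporter activity left, mean of duplicates at 10 µM, below buffer-only control mean minus 3 SD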;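 note: depolarization triggered by choline at its EC90 following an EC20 pre-addition; 0% = hemicholinium-3 full block and 100% = buffer-only control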
HEK293 CHT ctr: membrane potential effects in parental HEK293, counter-screen for CHT inhibitor project, cell-based, membrane potential dye | shares compounds with CHT inh | choline response; active = decrease or increase beyond buffer ±3SD | membrane potential ratio readout (active if shifted either direction beyond buffer ±3SD; no single direction) at 10 µM | 4% of 2,400 active | AID 493222, 2011;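 note: parental cells lack the transporter so any hit is non-specific; ratio is peak minus trough fluorescence over baseline after EC90 choline challenge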
Numbers without * were called inactive; i = inactive; nt = not tested or not shown.

SMILES	Kir21 block	TMEM16A act	CHT PAM	CHT inh	GPR7 antagonist	ANO1 block	CHT block conf	HEK293 CHT ctr
CC(/C=C1\SC(=S)N(NC(=O)c2ccncc2)C1=O)=C\c1ccccc1	0.05	i	i	-6.5*	-8	i	15%*	i
O=C(O)c1ccccc1-c1ccccc1C(=O)Nc1ccc(-c2nc3cc(Cl)ccc3o2)cc1	-0.03	i	i	-7.5*	-4	i	55%*	i
COc1ccc(-c2noc(N3CCC(C(=O)Nc4ccc(OC)cc4OC)CC3)n2)cc1	2.8	i	i	-6.6*	14	i	i	i
COc1cccc(CN2CCNC(=O)C2CC(=O)NCCn2nc(C)cc2C)c1OC (stereo not given)	0.04	i	i	i	-6	i	nt	nt
Cc1cccc(OCC(=O)NCCCNC(=O)c2cnccn2)c1	-0.99	i	i	i	-4	i	nt	nt
Cn1cc(C(=O)N2CCc3ccccc3C2)c(=O)c2cc(S(=O)(=O)N3CCOCC3)ccc21	0.63	i	i	-6*	4	i	i	i
COc1ccc(CN(C(=O)c2cccs2)C(C(=O)NC2CCCCC2)c2ccc3ncccc3c2)cc1 (stereo not given)	0.1	i	i	-8.1*	-7	i	43%*	i
COc1ccccc1OCC(=O)NNC(=O)CCCC(=O)NNC(=O)COc1ccccc1OC	0.38	i	i	i	-13	i	nt	nt
COc1cc(/C=C2/C(=O)ON=C2c2ccccc2)ccc1O	-4.8*	i	i	-6.7*	-10	i	37%*	i
CCCCn1c(=O)n(Cc2cccc(F)c2)c(=O)c2c1ncn2Cc1ccco1	-0.04	i	i	-12*	-16	i	53%*	i
Cc1nn(-c2ccccc2)c2nc(C(F)(F)F)[nH]c(=O)c12	1.3	i	i	i	-1	i	nt	nt
O=C(CSc1ncnc2sc3c(c12)CCCC3)c1ccco1	0.7	i	i	i	-5	i	nt	nt
Cn1c(-c2sc3ccccc3c2Cl)n[nH]c1=S	-1.3	i	i	-5.1*	-10	i	50%*	i
Cc1cccc(OCC(=O)Nc2ccc3c(c2)nc(CCN2CCCCC2)n3C)c1	-1.7	i	i	i	-3	i	nt	nt
C=CCn1c(CSCc2ccccc2)nnc1SCC(=O)N1CCN(c2ccccc2)CC1	-0.82	i	i	i	4	i	nt	nt
COc1ccc(CNC(=O)COC(=O)c2ccc(S(=O)(=O)NCc3ccco3)cc2)cc1	nt	i	nt	nt	nt	nt	nt	nt
CCC(COC)NCc1cn(-c2ccc(OC)cc2)nc1-c1cccc(F)c1 (stereo not given)	-0.67	i	i	i	7	i	nt	nt
CC(C)C[C@@H](CO)N1CCN(Cc2ccc([N+](=O)[O-])cc2)CCC1=O	-0.23	i	i	i	-6	i	nt	nt
Cc1occc1-c1nnc(SCC(=O)Nc2nccs2)n1CCc1ccccc1	-1.2	nt	i	-6.5*	16	i	i	i
CCOC(=O)N1CCN(Cc2c(O)ccc3ccccc23)CC1	1	i	i	i	-3	i	nt	nt
COc1cccc(N2C(=O)N(c3ccccc3)C3CS(=O)(=O)CC32)c1 (stereo not given)	-2.2	i	i	-4.9*	-7	i	70%*	i
COC(=O)CCC(C)C1CCC2C3CCC4CC(O)CCC4(C)C3CC(O)C12C (stereo not given)	nt	i	nt	nt	nt	nt	nt	nt
CCN1/C(=C/c2cc[n+](CCCS(=O)(=O)[O-])c3ccccc23)Sc2ccccc21	0	i	i	i	-4	i	nt	nt
CC(C)(C)C(=O)O/N=C(\N)Cc1ccc(-c2csnn2)cc1	-0.53	i	i	i	-2	i	nt	nt
CCn1c(N)[n+](CC(=O)Nc2ccc(SC(F)F)cc2)c2ccccc21	-1.7	i	i	i	14	i	nt	nt
SMILES	Kir21 block	TMEM16A act	CHT PAM	CHT inh	GPR7 antagonist	ANO1 block	CHT block conf	HEK293 CHT ctr
COc1ccc(NC(=O)N2CCCC(C(=O)NCCc3ccccc3)C2)cc1 (stereo not given)	-0.04	i	i	i	-3	i	nt	nt
CC1CCN(CCNC(=O)C2CCCN(S(=O)(=O)c3cccc4nsnc34)C2)CC1 (stereo not given)	-0.08	i	i	-8.1*	0	i	18%*	i
CC(=O)c1sccc1NC(=O)CC(C)(C)CC(=O)O	1.4	i	i	i	-6	i	nt	nt
Cc1cc(O)c(C(C[N+](=O)[O-])c2ccc(Cl)cc2)c(=O)o1 (stereo not given)	0.14	i	i	i	-4	i	nt	nt
Cc1ccc(CNCc2ccccc2Cl)cc1	0.72	i	i	i	-6	i	nt	nt
CN1c2ccccc2-c2nc3ccccc3n2C1c1ccncc1 (stereo not given)	0.03	i	i	i	-6	i	nt	nt
CCOc1ccc(NC(=O)CN(C)C(=O)c2cc([N+](=O)[O-])ccc2Sc2ccccc2)cc1OCC	nt	i	nt	nt	nt	nt	nt	nt
NC(=O)CC(NC(=O)c1cccc(Br)c1)c1ccc(N2CCCCCC2)c([N+](=O)[O-])c1 (stereo not given)	0.46	i	i	i	4	i	nt	nt
CCN(CC)CCCCCCCCOC(=O)c1cc(OC)c(OC)c(OC)c1	nt	i	i	-5.4*	nt	i	20%*	i
Cc1ccc(S(=O)(=O)CCC(=O)OC(C)C(=O)N2CCc3ccccc32)cc1 (stereo not given)	-1.7	i	i	-7.4*	nt	i	37%*	i
COc1ccc(C(CNC(=O)c2cc(S(=O)(=O)NCc3ccccc3)ccc2C)N2CCOCC2)cc1 (stereo not given)	0.18	i	i	-10*	nt	i	19%*	i
Oc1c(Br)cc(Br)cc1C=Nc1ccc2c(c1)OCO2	-0.44	i	i	-6.4*	-4	i	i	i
O=C(O)C(CCC(C(=O)O)c1ccccc1)c1ccccc1 (stereo not given)	nt	i	nt	nt	nt	nt	nt	nt
CCn1c(=O)n(CC)c2cc(S(=O)(=O)N3CCc4ccccc43)ccc21	-4.3*	i	i	-5.9*	3	i	44%*	i
O=C(Nc1ccccc1)N(Cc1ccccc1)CC(O)C(F)(F)F (stereo not given)	-0.72	i	i	i	-8	i	nt	nt
CC(C)(C)OC(=O)N1CCCC(C(=O)Nc2ccc(C(=O)N3CCOCC3)cc2)C1 (stereo not given)	nt	i	nt	nt	nt	nt	nt	nt
